Bioassay records (PubChem)
The list is not random: actives were taken first. Their share in the collection is about 19%.
TDP1 cell CPT: qHTS for Inhibitors of human tyrosyl-DNA phosphodiesterase 1 (TDP1): qHTS in cells in presence of CPT; chicken DT40 Tdp1-/-;hTDP1 cells + 20 nM CPT, ATP luminescence, 48 h; Potency, µM (doses to about 46.2 µM), for inactives: top-dose activity change, negative = growth inhibition, hits mostly inhibitors; 420,000 tested, 12% active; AID 686979, 2013; note: potency is the fitted concentration of half-maximal effect; nearly all actives have a fitted effect of over 55% in size
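Chicken DT40 Tdp1-/- cells stably complemented with human TDP1 were seeded at 400 cells/well in medium containing 20 nM camptothecin, exposed to pin-transferred compounds, and grown at 37 °C for at least 48 hr. Viability was read as ATP luminescence.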
ELG1 DNA repair: qHTS screen for small molecules that inhibit ELG1-dependent DNA repair in human embryonic kidney (HEK293T) cells expressing luciferase-tagged ELG1 | HEK293T ELG1-luciferase reporter, luminescence, 16 h; DNA damage induced by 5-fluorouridine | Potency, µM (top dose mostly 46.1 µM), for the others: at the top dose activity change, negative = inhibition, actives largely listed as inhibitors | 330,000 tested, 2.3% active; note: potency is the fitted concentration of half-maximal effect; nearly all actives have a fitted effect of over 55% in size
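Overnight (16 hr) co-exposure of 2,000 cells/well to 5-fluorouridine and compound at 37 °C preceded detection. Luciferase was quantified via ONE-Glo luminescence; loss of signal denotes inhibition.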
HT1080NT lethal: qHTS for induction of synthetic lethality in tumor cells producing 2HG: qHTS for the HT-1080-NT fibrosarcoma cell line; 360,000 tested, 1.6% active; AID 686970, 2013; HT-1080-NT fibrosarcoma viability, CellTiter-Glo ATP luminescence, 48 h; Potency, µM (highest dose often 46.1 µM), inactives show at the highest dose activity, negative = less viability, hits mostly cytotoxic;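 note: NT is the 2HG producing partner of a matched IDH1 knockdown line; potency is the fitted concentration of half-maximal effect; 0% = DMSO-treated cells and -100% = media-only wells without cells; nearly all actives have a fitted effect of over 55% in size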
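Compounds were tested in concentration-response format on HT-1080-NT cells for 48 hours at 37 degrees C. Cell viability came from CellTiter-Glo luminescence; curves were classified by r2, response magnitude and activity.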
IL-1B inflam inh: qHTS for Inhibitors of Inflammasome Signaling: IL-1-beta AlphaLISA Primary Screen | THP-1 LPS/ATP IL-1B secretion, AlphaLISA, 16 h; hits give low values | activity change, % at 57.5 µM | 360,000 tested, 4.7% active; in the data active = activity change below about -50%; inconclusive = mostly about -30% to -49%
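Secreted IL-1B measured by AlphaLISA bead assay after 16 h compound exposure of THP-1 cells; compounds (final up to 57.5 uM) added 1 h before LPS (250 ng/mL) and ATP (1.25 mM) stimulation; lower signal means less secretion.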
TDP1 cell noCPT: qHTS for Inhibitors of human tyrosyl-DNA phosphodiesterase 1 (TDP1): qHTS in cells in absence of CPT; DT40 Tdp1-/- hTDP1 cells, no CPT, ATP luminescence, 48 h; 420,000 tested, 15% active; Potency, µM (top dose mostly 46.2 µM), for inactives: at the highest dose activity change, negative = growth inhibition, hits mostly inhibitors; note: potency is the fitted concentration of half-maximal effect; nearly all actives have a fitted effect of over 55% in size
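Growth of hTDP1-complemented DT40 Tdp1-knockout cells is measured by ATP luminescence after at least 48 hr compound exposure at 37 °C, with DMSO substituting for the 20 nM CPT used in the parallel screen.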
HT1080 IDH1KD tx: qHTS for induction of synthetic lethality in tumor cells producing 2HG: qHTS for the HT-1080-IDH1KD cell line; 360,000 tested, 2% active; HT-1080 IDH1 knockdown viability, ATP luminescence, 48 h; Potency, µM (top dose mostly 46.1 µM), without a hit: at the highest dose activity, negative = toxicity, usual class: cytotoxic;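 note: potency is the fitted concentration of half-maximal effect; 0% = DMSO wells and -100% = cell-free medium wells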
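Knockdown cells (IDH1KD HT-1080) received compounds 2 h after plating at 750 cells/well and were kept 48 h at 37 °C in 5% FBS RPMI. A CellTiter-Glo luminescence read gave % activity for curve fitting.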
An asterisk follows results filed as active; ! = not confirmed by another sample. Unless noted, calls come from the whole dose curve; as a rule, active = well fitted curve in the direction sought with a large enough effect; inconclusive = small, poorly fitted or top-dose-only effect, or another doubt; inactive = no such curve, though single readings can be large; an effect the other way counts as inactive or inconclusive. Unless noted, % is set by controls: 0 for no effect and ±100 for the full control effect.

CCCCCN1C(=O)c2cc(OC)ccc2[C@@]2(C(=O)OCC)Cc3cc(Cl)ccc3[C@@H]12 was read as TDP1 cell CPT 3.3µM*, HT1080NT lethal 2.9µM*, TDP1 cell noCPT 2.9µM* and HT1080 IDH1KD tx 4.1µM*.
`O=C(CSc1nnc(NC(=O)c2cccc(F)c2)s1)NCc1ccco1` gave TDP1 cell CPT -15%, ELG1 DNA repair inconclusive, HT1080NT lethal 15%, IL-1B inflam inh 3, TDP1 cell noCPT 12% and HT1080 IDH1KD tx 5%.
For CCOC(=O)[C@]12Cc3c(cc(OC)c(OC)c3OC)[C@H]1N(Cc1ccccc1)C(=O)c1ccccc12 the results were TDP1 cell CPT inconclusive, HT1080NT lethal -14%, IL-1B inflam inh inconclusive, TDP1 cell noCPT 16µM* and HT1080 IDH1KD tx -6%.
Screening O=C1NC(=O)C(CCc2ccncc2)(CCc2ccccn2)C(=O)N1c1ccc(Br)cc1 (centres undefined) returned TDP1 cell CPT 10µM*, ELG1 DNA repair 2%, HT1080NT lethal -11%, IL-1B inflam inh 24, TDP1 cell noCPT 9.2µM* and HT1080 IDH1KD tx -22%.
CC1C(c2ccccc2)OCCN1C (centres undefined) was read as TDP1 cell CPT -17%, HT1080NT lethal 10%, IL-1B inflam inh 3, TDP1 cell noCPT 0% and HT1080 IDH1KD tx 20%.
`COC(=O)C[C@]1(C(=O)OC)CN(C#N)N(c2ccc(Cl)cc2)C12c1ccccc1-c1ccccc12` gave TDP1 cell CPT 1µM*, ELG1 DNA repair 26µM*, HT1080NT lethal 10µM*, IL-1B inflam inh -105*, TDP1 cell noCPT 0.92µM* and HT1080 IDH1KD tx 4.1µM*.
O=C1C=C2c3ccccc3CC(C(=O)O)C2CC1 (centres undefined) was read as TDP1 cell CPT -1%, HT1080NT lethal 10%, IL-1B inflam inh 22, TDP1 cell noCPT 3% and HT1080 IDH1KD tx 2%.
For CCCN(CCC)c1c([N+](=O)[O-])cc(S(N)(=O)=O)cc1[N+](=O)[O-] the results were TDP1 cell CPT inconclusive and TDP1 cell noCPT 31µM*.
Cc1ccc(-c2cc(-c3ccc(C)cc3)[n+](C)o2)cc1 was read as TDP1 cell CPT 0.46µM*, ELG1 DNA repair inconclusive, HT1080NT lethal -18%, IL-1B inflam inh 0, TDP1 cell noCPT 0.33µM* and HT1080 IDH1KD tx inconclusive.
`Cc1cnc(C)c(Nc2nc(C(N)Cc3ccc(C(F)(F)F)cc3)cs2)n1` (centres undefined) gave TDP1 cell CPT 12µM*, HT1080NT lethal inconclusive, IL-1B inflam inh inconclusive, TDP1 cell noCPT 12µM* and HT1080 IDH1KD tx 16µM*.
Screening CCN(CC)C(=O)Oc1nnc(SC(C)C)n1-c1ccc(Cl)c(Cl)c1 returned TDP1 cell CPT inconclusive, ELG1 DNA repair inconclusive, HT1080NT lethal -3%, IL-1B inflam inh -21, TDP1 cell noCPT 23µM* and HT1080 IDH1KD tx -14%.
`CCCCN(CC)c1c([N+](=O)[O-])cc(C(F)(F)F)cc1[N+](=O)[O-]` gave TDP1 cell CPT -5% and TDP1 cell noCPT 18%.
C[N+]12CCC(CC1)C(OC(=O)C(O)(c1ccccc1)c1ccccc1)C2 (centres undefined) was read as TDP1 cell CPT -7%, ELG1 DNA repair -4%, HT1080NT lethal inconclusive, IL-1B inflam inh -3, TDP1 cell noCPT -5% and HT1080 IDH1KD tx 12%.
Screening O=S(=O)(NCc1ccncc1)c1ccc(F)c(F)c1 returned TDP1 cell CPT 10µM*, HT1080NT lethal 2%, IL-1B inflam inh 2, TDP1 cell noCPT 6.5µM* and HT1080 IDH1KD tx -17%.
`Cc1cccc(Cn2c(=O)n(Cc3ccc(C(=O)NC4CCN(Cc5ccccc5)CC4)cc3)c(=O)c3ccccc32)c1` gave TDP1 cell CPT 4.1µM* and TDP1 cell noCPT 3.3µM*.
For O=c1[nH]c2ccccc2n1C1CCN(C(c2ccccc2)c2nnnn2-c2ccc3c(c2)OCCO3)CC1 (centres undefined) the results were TDP1 cell CPT 18µM*, HT1080NT lethal inconclusive, IL-1B inflam inh -1, TDP1 cell noCPT 18µM* and HT1080 IDH1KD tx inconclusive.
Screening COc1ccc(N2CCN(C(=O)c3cc(=O)[nH]c4ccccc34)CC2)cc1 returned TDP1 cell CPT 5%, ELG1 DNA repair -1%, HT1080NT lethal 3%, IL-1B inflam inh 23, TDP1 cell noCPT inconclusive and HT1080 IDH1KD tx 0%.
`CC(Cc1ccsc1)NCc1cn[nH]c1-c1ccc(F)cc1F` (centres undefined) gave TDP1 cell CPT inconclusive, ELG1 DNA repair -3%, HT1080NT lethal -15%, IL-1B inflam inh -54*, TDP1 cell noCPT inconclusive and HT1080 IDH1KD tx -21%.
`COc1cc(CC2(CCc3ccncc3)C(=O)NC(=O)NC2=O)cc(OC)c1OC` gave TDP1 cell CPT -22%, ELG1 DNA repair -8%, HT1080NT lethal 13%, IL-1B inflam inh -13, TDP1 cell noCPT inconclusive and HT1080 IDH1KD tx 5%.
CC(C)c1ccccc1NC1=NCCCS1 was read as TDP1 cell CPT -5%, ELG1 DNA repair -10%, HT1080NT lethal 0%, IL-1B inflam inh 11, TDP1 cell noCPT -3% and HT1080 IDH1KD tx -10%.
COc1ccc2c(c1)/C(=C/c1cnc[nH]1)C(=O)N2 was read as TDP1 cell CPT 2.6µM*, ELG1 DNA repair inconclusive, HT1080NT lethal inconclusive, IL-1B inflam inh -111*, TDP1 cell noCPT 1.2µM* and HT1080 IDH1KD tx 15µM*!.
Screening COC(=O)C1=C(c2ccc(F)cc2OCc2ccccc2)C[C@@H]2CC[C@H]1N2C(=O)NCc1cc(C)oc1C(F)(F)F returned TDP1 cell CPT 21µM*, ELG1 DNA repair inconclusive, HT1080NT lethal 0%, IL-1B inflam inh -18, TDP1 cell noCPT inconclusive and HT1080 IDH1KD tx 8%.
For COc1cccc(-c2nc(CS(=O)CC(=O)N3CCC4(CC3)OCCO4)c(C)o2)c1 (centres undefined) the results were TDP1 cell CPT -5%, ELG1 DNA repair -2%, HT1080NT lethal 2%, IL-1B inflam inh 11, TDP1 cell noCPT 3% and HT1080 IDH1KD tx 0%.
`COC(=O)C1=C(c2cccc(C#N)c2)C[C@@H]2CC[C@H]1N2C(=O)NCc1cc(C)oc1C(F)(F)F` gave TDP1 cell CPT inconclusive, ELG1 DNA repair -2%, HT1080NT lethal -18%, IL-1B inflam inh 7, TDP1 cell noCPT inconclusive and HT1080 IDH1KD tx -10%.
O=[N+]([O-])c1ccc(Cl)c(Cl)c1Cl was read as TDP1 cell CPT 3%, ELG1 DNA repair 9%, HT1080NT lethal 0%, IL-1B inflam inh -19, TDP1 cell noCPT -3% and HT1080 IDH1KD tx 1%.
